The record followed here is PubChem BioAssay (NCATS).

Values without a mark were called inactive. Inconclusive results are not listed. Calls of active or inactive are those of the source. The call rests on the fitted dose curve; in most records, active means well fitted curve in the direction sought with a large enough effect; inconclusive means small, poorly fitted or top-dose-only effect, or another doubt; inactive means no such curve, though single readings can be large; an effect the other way counts as inactive or inconclusive.

The target of assay [1] is Glutathione peroxidase 1 (Homo sapiens) (UniProt P07203). The assay can be described thus: Primary qHTS Assay for Inhibitors of Recombinant Selenoprotein Glutathione Peroxidase 1 (GPX1) (AID 1845191). Further: nearly all actives have a fitted effect of over 65% in size. On activity, negative = inhibition: on the % scale 0 is the no-effect control and ±100 the full control effect. In a few lines: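 NADPH consumption tracked by fluorescence at 340/450 nm between t=0 and t=15 min, room temperature. Final mix: 10 nM GPX1, 100 nM glutathione reductase, 1 mM GSH, 0.5 mM NADPH, 0.5 mM cumene hydroperoxide, 0.01% BSA; 30 min compound–enzyme preincubation.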
Chain of Glutathione peroxidase 1 (Homo sapiens) (P07203 whole entry, looked up): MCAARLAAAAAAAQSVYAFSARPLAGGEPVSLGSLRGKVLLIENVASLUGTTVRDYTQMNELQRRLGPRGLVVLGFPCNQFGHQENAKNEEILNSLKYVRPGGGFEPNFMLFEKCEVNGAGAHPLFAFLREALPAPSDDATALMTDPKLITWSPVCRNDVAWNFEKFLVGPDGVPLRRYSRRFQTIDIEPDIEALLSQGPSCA
(qHTS replaces the single test concentration by a dilution series.)

For assay [2], the target named is Phospholipid hydroperoxide glutathione peroxidase GPX4 (Homo sapiens) (UniProt P36969). Put plainly: Primary qHTS Assay for Inhibitors of Recombinant Selenoprotein Glutathione Peroxidase 4 (GPX4) (AID 1845192). Further: nearly all actives have a fitted effect of over 65% in size. On activity change, negative = inhibition: series mostly up to about 50 µM; on the % scale 0 is the no-effect control and ±100 the full control effect. An outline of the steps:
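NADPH consumption followed by fluorescence at 340/450 nm, t=0 and after 15 min at room temperature. Reaction started with cumene hydroperoxide (0.5 mM final) after 30 min compound–GPX4 preincubation; final 200 nM GPX4, 100 nM GR, 1 mM GSH, 0.5 mM NADPH.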

Assay [3] deals with Luciferin 4-monooxygenase (Photinus pyralis) (UniProt P08659). Put plainly: Primary firefly luciferase (FLuc) qHTS assay for identification of artifact compounds. (AID 1845220). Further: nearly all actives have a fitted effect of over 60% in size. Further: potency means the concentration at half of the fitted maximal effect.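 On activity change, negative = inhibition: series mostly up to about 54 µM; plate controls were DMSO vehicle for no effect and no enzyme for full effect.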 An outline of the steps:
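Cell-free, 1536-well qHTS. Buffer pH 7.6 with 0.01% Tween-20 and 0.05% BSA; 10 uM D-luciferin, 10 uM ATP; 10 nM P. pyralis luciferase; luminescence after 5 min.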

Assay [4] can be described thus: Primary fluorescence-based thiol-reactive (MSTI) qHTS assay for identification of artifact compounds. (AID 1845221). Further: nearly all actives have a fitted effect of over 65% in size. Further: potency means the concentration at half of the fitted maximal effect.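 On activity change, negative = thiol reactive: series mostly up to about 54 µM; thiol-reactive compounds lower the probe fluorescence signal.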 An outline of the steps:
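Curve-fitted percent inhibition (4-parameter Hill) derived from fluorescence, Ex 525/Em 598 nm, scaled with Acetyl-MSTI and MSTI; 1 h incubation at room temperature.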

The test system of assay [5] is Nanoluciferase (engineered Oplophorus gracilirostris luciferase). Put plainly: Primary Nanoluciferase (NLuc) qHTS assay for identification of artifact compounds. (AID 1845222).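 Further: series mostly up to about 54 µM; 0% = DMSO and -100% = no enzyme.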 An outline of the steps:
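Compounds are pinned into diluted (1:55) conditioned medium of NLuc-expressing S16 cells and held 15 min at room temperature protected from light. Nano-Glo substrate follows, and luminescence is read 5 min later.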

Assay [6] in a line: Primary redox qHTS assay for identification of artifact compounds. (AID 1845223).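 Further: 0% = DMSO and 100% = reference compound.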 An outline of the steps:
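Redox-cycling detection via DTT (250 uM final) oxidation coupled to Amplex Red (25 uM)/HRP (250 mU/mL) in HBSS. 15 min preincubation plus 30 min after DTT, room temperature. Ex/Em 525/598 nm; 4-parameter Hill fit against DMSO and 10 uM DA3003.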

Chain of Phospholipid hydroperoxide glutathione peroxidase GPX4 (Homo sapiens) (P36969 whole entry, looked up): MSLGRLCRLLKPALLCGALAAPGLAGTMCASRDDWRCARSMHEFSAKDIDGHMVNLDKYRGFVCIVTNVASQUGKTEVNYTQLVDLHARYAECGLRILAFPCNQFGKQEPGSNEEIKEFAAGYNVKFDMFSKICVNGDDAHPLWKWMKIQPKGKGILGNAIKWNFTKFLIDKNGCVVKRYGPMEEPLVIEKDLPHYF

`CCOC(=O)CCN(C(=O)c1ccc2c(c1)nc(CNc1ccc(C(=N)N)cc1)n2C)c1ccccn1`: the Potency result in assay [1], in assay [2], in assay [3], in assay [4], in assay [5] and in assay [6] was “inactive” each time.
Turning to `CCC(COC)n1nnc2c(Nc3ccc(OC)cc3C)nc(C)cc21` (stereo unspecified), the Potency result in assay [1], in assay [2], in assay [3], in assay [4], in assay [5] and in assay [6] was “inactive” each time.
In the case of `COC(=O)C1(C)CCC2(C(=O)O)CCC3(C)C(=CCC4C5(C)CC(O)C(OC6OCC(O)C(O)C6O)C(C)(CO)C5CCC43C)C2C1` (stereo unspecified), the Potency entry in assay [1], in assay [2], in assay [3], in assay [4], in assay [5] and in assay [6] was “inactive” in each case.
On to `C[C@@H]1C[C@@H](O)[C@@]23CO[C@@H](O)[C@@H]2CCC[C@@H]3[C@@]12C[C@@H](c1ccoc1)OC2=O`, for which the Potency result in assay [1], in assay [2], in assay [3], in assay [4], in assay [5] and in assay [6] was “inactive” each time.
Consider `C[C@@H]1C(=O)O[C@H]2C[C@]34[C@H]5C[C@@H](C(C)(C)C)[C@]36[C@@H](OC(=O)[C@H]6O)O[C@]4(C(=O)O5)[C@]21O`, for which the Potency result in assay [1], in assay [2], in assay [3], in assay [4], in assay [5] and in assay [6] was “inactive” each time.
Consider `CC(=O)OC1C(O)C2C(C)C3=CC(=O)OC3(O)CC2C2(C)CCCC(C)(CO)C12` (stereo unspecified), for which the Potency entry in assay [1], in assay [2], in assay [3], in assay [4], in assay [5] and in assay [6] was “inactive” throughout.
On to `COc1cc2ncnc(Nc3cccc(O)c3)c2cc1OC`, for which the Potency result in assay [1], in assay [2], in assay [3], in assay [4], in assay [5] and in assay [6] was “inactive” in each case.
`CC1OC(OC2C(C)OC(OC3C(O)C(CO)OC(O[C@H]4CC[C@@]5(C)C(CC[C@]6(C)C5CC=C5C7[C@@H](C)[C@H](C)CC[C@]7(C(=O)O)CC[C@]56C(=O)O)C4(C)C)C3O)C(O)C2O)C(O)C(O)C1O` (stereo partly specified): the Potency result in assay [1] and in assay [2] was “inactive” in each case. Further, the activity change, negative = inhibition in assay [3] was 1.66% [at 11.6 µM]. Also, the activity change, negative = thiol reactive in assay [4] is 65.9% [at 11.5 µM]. Further, in assay [5], the activity, negative = inhibition was -3.75% [at 11.6 µM]. For the same compound, the redox activity (% of DA3003) in assay [6] is -18.3% [at 11.5 µM].
For the compound `CCNC(=O)C1OC(n2cnc3c(N)nc(NCCc4ccc(CCC(=O)O)cc4)nc32)C(O)C1O` (stereo unspecified), the Potency entry in assay [1], in assay [2], in assay [3], in assay [4], in assay [5] and in assay [6] was “inactive” in each case.
In the case of `Nc1nc2c(ncn2[C@@H]2O[C@H](CO)[C@@H](O)[C@H]2O)c(=O)[nH]1`, the Potency result in assay [1], in assay [2], in assay [3], in assay [4], in assay [5] and in assay [6] was “inactive” throughout.
Take `C=C[C@H]1C(O[C@@H]2O[C@H](CO)[C@@H](O)[C@H](O)[C@H]2O)OC=C2C(=O)N3CCc4c([nH]c5ccccc45)C3CC21` (stereo partly specified): the Potency result in assay [1], in assay [2], in assay [3], in assay [4], in assay [5] and in assay [6] was “inactive” in each case.
Turning to `N#Cc1cc(F)cc(-c2nc(-c3ccccn3)no2)c1`, the Potency entry in assay [1], in assay [2], in assay [4], in assay [5] and in assay [6] was “inactive” each time. The Potency in assay [3] is 7.57 µM (active).
In the case of `C/C1=C\CCC2=C[C@@H](OC2=O)c2c(C)coc2C1`, the Potency entry in assay [1], in assay [2], in assay [3], in assay [5] and in assay [6] was “inactive” in each case. Also, the Potency in assay [4] is 11.9 µM (active).
On to `O=C(NCc1cccc(O)c1)Nc1nc(-c2ccncc2)cs1`, for which the Potency entry in assay [1], in assay [2], in assay [3], in assay [4], in assay [5] and in assay [6] was “inactive” each time.
Take `C[C@]12C[C@@H](O)[C@@H]3C[C@@]1(O[C@@H]1O[C@H](CO)[C@@H](O)[C@H](O)[C@H]1O)[C@]3(COC(=O)c1ccccc1)C(=O)O2`: the Potency result in assay [1], in assay [2], in assay [3], in assay [5] and in assay [6] was “inactive” throughout. For the same compound, the Potency in assay [4] is 13 µM (active).
Take `CC1=CC(=O)CC(C)(CO)C1(O)/C=C/C(C)O[C@@H]1O[C@H](CO)[C@@H](O)[C@H](O)[C@H]1O` (stereo partly specified): the Potency result in assay [1], in assay [2], in assay [3], in assay [5] and in assay [6] was “inactive” throughout. For the same compound, the Potency in assay [4] was 10.3 µM (active).
Take `COC(=O)N(C)c1c(N)nc(-c2nn(Cc3ccccc3F)c3ncccc23)nc1N`: the Potency result in assay [1], in assay [2], in assay [3], in assay [4], in assay [5] and in assay [6] was “inactive” throughout.
For the compound `COc1cc(O)cc(C)c1C(=O)O[C@H]1[C@@H](OC(C)=O)[C@H](n2ccc(=O)[nH]c2=O)O[C@@H]1CO`, the Potency entry in assay [1], in assay [2], in assay [3], in assay [4], in assay [5] and in assay [6] was “inactive” each time.
As for `COC(=O)CC(O)CC(O)/C=C/c1c(C)ccc2c1C(O)CC(C)C2` (stereo unspecified), the Potency entry in assay [1], in assay [2], in assay [3], in assay [4], in assay [5] and in assay [6] was “inactive” each time.
As to `NC(=O)[C@H]1CCS[C@@H]2C[C@]3(CCCN3C(=O)Cc3ccc(NC(=O)COc4ccc(Cl)cc4Cl)cc3)C(=O)N12`, the Potency result in assay [1], in assay [2], in assay [3], in assay [4], in assay [5] and in assay [6] was “inactive” in each case.
For the compound `COC(=O)CC(O)C1OC(c2ccccc2)C(O)C1O` (stereo unspecified), the Potency result in assay [1], in assay [2], in assay [3], in assay [5] and in assay [6] was “inactive” in each case. Besides, the Potency in assay [4] was 8.44 µM (active).
